Most compounds without a hit are left out; they make up all but 11% or so of the library.
HCV inhibitor = qHTS Assay for Inhibitors of Hepatitis C Virus (HCV) | Huh7.5.1 HCVcc-Cre infection, luciferase reporter, 44 h | Potency, µM (titrated, usually from 41.8 µM), actives largely listed as inhibitors | 340,000 tested, 3.4% active | AID 651820, 2012
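HCVcc-Cre virus at an moi near 0.5 was added right after compound to cells cultured 4 h from seeding (1,000 cells/well). Luciferase activity was determined 44 h later, 15 min after substrate addition at RT.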
Vaccinia mCherry = qHTS for Stage-Specific Inhibitors of Vaccinia Orthopoxvirus: mCherry Reporter Primary qHTS | Vaccinia virus mCherry reporter infection, fluorescence | Potency, µM (top dose mostly 36.5 µM), usual class: inhibitors | 310,000 tested, 0.63% active | AID 720579, 2013; calls by dose curve; tested in A549 cells; also: nearly all actives have a fitted effect of over 35% in size
Pf growth 48h = Primary qHTS for delayed death inhibitors of the malarial parasite plastid, 48 hour incubation; P. falciparum luciferase growth in erythrocytes, 48 h; Potency, µM (titrated, usually from 28.7 µM), actives largely listed as inhibitors; 310,000 tested, 5.9% active
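Read-out is firefly luciferase luminescence from an integrated reporter in P. falciparum, so falling signal marks reduced parasite growth. Infected erythrocytes were at 2% hematocrit and 0.1% parasitemia (final) in Albumax-supplemented RPMI 1640.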
Pf growth 96h = Primary qHTS for delayed death inhibitors of the malarial parasite plastid, 96 hour incubation. P. falciparum luciferase reporter growth, 96 h. Potency, µM (highest dose often 28.7 µM), usual class: inhibitors. 320,000 tested, 6.9% active
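Infected RBCs, 2% Hct / 0.05% parasitemia final; luciferase-reporter P. falciparum; cpd 96 h, 37 C, 5% CO2; luciferase detection reagent; luminescence.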
VACV Venus inh = qHTS for Stage-Specific Inhibitors of Vaccinia Orthopoxvirus: Venus Reporter Primary qHTS | Vaccinia virus Venus reporter expression, fluorescence | Potency, µM (highest dose often 36.5 µM), usual class: inhibitors | 330,000 tested, 0.46% active; calls by dose curve; tested in A549 cells; also: nearly all actives have a fitted effect of over 30% in size
NS1 inh = qHTS Assay for Inhibitors of Influenza NS1 Protein Function; Potency, µM (titrated, usually from 46.1 µM); 270,000 tested, 0.4% active; AID 2326, 2010; calls by dose curve; also: actives are rising curves; nearly all actives have a fitted effect of over 50% in size
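OD600 was taken as the measure of yeast growth restored by compound in an NS1-expressing S. cerevisiae strain. Cells had been washed out of glucose medium and diluted 1:100 into galactose -URA medium, pH 6.0.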
Hits are given with their value; i = inactive; ? = inconclusive; nt = no result shown; [ ] = another dose, or the depositor's remark. Unless noted, calls follow the shape of the dose curve; as a rule, active = well fitted inhibition curve with a large enough effect; inconclusive = small, poorly fitted or top-dose-only effect, or another doubt; inactive = no such curve, though single readings can be large or run the other way.

SMILES	HCV inhibitor	Vaccinia mCherry	Pf growth 48h	Pf growth 96h	VACV Venus inh	NS1 inh
O=C1Nc2ccccc2C12OCC1(CO2)COC2(OC1)C(=O)Nc1ccccc12 (configuration not stated)	i	i	nt	i	i	?
CCOCCOC(=O)c1[nH]c2c(c1C)C(=O)CC(c1cccs1)C2 (configuration not stated)	i	i	?	i	?	nt
c1ccc(C2(CN3CCNC[C@@H]3CC3CCCCC3)CC2)cc1	22.4µM	i	nt	nt	i	nt
O=C(NCCCl)Nc1ccccc1OCCOc1ccccc1NC(=O)NCCCl	?	14µM	2.1µM	2.1µM	?	i
CC(C(=O)N1CCCCC1)N1CCN(S(=O)(=O)c2ccc(Cl)cc2)CC1 (configuration not stated)	i	nt	?	?	nt	nt
Cc1cc(C)c(C)c(OCCOCCN2CCN(C)CC2)c1	4µM	i	i	?	i	?
Cc1cccc(NS(=O)(=O)c2cccc(C(=O)N3CCN(S(=O)(=O)c4ccccc4)CC3)c2)c1	?	i	?	11.7µM	i	nt
O=C(Cn1cc(C(F)(F)F)ccc1=O)N1CCN(S(=O)(=O)c2ccc(Cl)cc2)CC1	i	i	2.94µM	?	i	i
CC(=O)/C(=C/c1ccccc1)C(=O)Nc1ccccc1C	?	?	i[1.15 µM]	i	?	i
COC(=O)Cc1ccc(NC(=S)N2CCCC(CO)C2)cc1 (configuration not stated)	i	i	14.7µM	i	i	i
CC1CCCCN1Cc1nc2ccccc2c(=O)[nH]1 (configuration not stated)	i	i	i	0.0185µM	i	i
COc1ccc(OC)c(/C(O)=C/C(=O)C(=O)Nc2ccccc2OC)c1	i	nt	nt	14.7µM	nt	i
CCN(CC)S(=O)(=O)c1ccc(NS(=O)(=O)c2ccc3oc(=O)[nH]c3c2)cc1	i	i	i	i	i	i
Cc1ccc(CC(=O)N2CCN(c3ccc([N+](=O)[O-])cc3)CC2)cc1	?	i	i	?	i	i
CC1CC(C)C(=NNC(N)=O)C(C(O)CC2CCC(=O)NC2=O)C1 (configuration not stated)	10µM	?	nt	nt	7.94µM	nt
CN(C)CCn1c2c(c(SCC(=O)Nc3ccc4c(c3)OCCO4)nc1=O)CCC2	i	i	i	i	i	nt
COc1cc(Br)c(CC(=O)NNC(=O)c2ccc(F)cc2)cc1OC	i	i	nt	nt	i	nt
CCOc1ccccc1C(C(=O)NCCOC)N(CCOC)C(=O)Cn1nnc2ccccc21 (configuration not stated)	i	i	i	i	i	i
N#C/C(=C/c1cn(-c2ccccc2)nc1-c1cccc(S(=O)(=O)N2CCCC2)c1)C(=O)NCc1ccco1	?	i	10µM	10µM	i	i
CC1(C(=O)NS(=O)(=O)c2ccc(Cl)s2)CCN1C(=O)C1(c2ccc(Cl)cc2)CC1 (configuration not stated)	nt	i	nt	nt	i	nt
CSc1ncc(Cl)c(C(=O)Nc2c(C)cccc2C)n1	i	nt	i	4.1µM	nt	i
CN(C)Cc1ccccc1Cc1ccccc1	i	i	i	i	i	i
O=c1c2cn[nH]c2nc(SCc2cc(=O)n3cc(Br)ccc3n2)n1-c1ccc(Br)cc1	?	?	12µM	i	?	nt
Cc1ccc(C=Cc2ccccn2)cc1	nt	i	nt	nt	i	nt
NC(CC(=O)O)c1ccc(Br)cc1 (configuration not stated)	i	i	i	9.28µM	i	i
O=C(COC(=O)c1ccc(O)cc1O)Nc1ncc(Cl)cc1Cl	?	i	i	i	i	nt
COc1ccc(-n2c(C)nc3cc(C(=O)NC4CCCCCC4)ccc32)cc1	nt	i	nt	nt	i	nt
CC(Sc1nnnn1-c1ccccc1)C(=O)Nc1ccc(N2CCN(C)CC2)cc1 (configuration not stated)	i	i	i	i	i	i

Compound activity: PubChem, National Center for Advancing Translational Sciences (NCATS)
